Shown are actives, neighbours in structure and some others; about 6.6% of the full set was active somewhere.
Mtb FBA inh – Mtb fructose-bisphosphate aldolase inhibition; AID 588726; inhibition, % at 1 µM; P9WQA3; hit rate 2.3% among 360,000; purified M. tuberculosis FBA, fluorescence read-out;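 note: 0% = vehicle and 100% = reference inhibitor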
Target sequence (P9WQA3 whole entry, looked up): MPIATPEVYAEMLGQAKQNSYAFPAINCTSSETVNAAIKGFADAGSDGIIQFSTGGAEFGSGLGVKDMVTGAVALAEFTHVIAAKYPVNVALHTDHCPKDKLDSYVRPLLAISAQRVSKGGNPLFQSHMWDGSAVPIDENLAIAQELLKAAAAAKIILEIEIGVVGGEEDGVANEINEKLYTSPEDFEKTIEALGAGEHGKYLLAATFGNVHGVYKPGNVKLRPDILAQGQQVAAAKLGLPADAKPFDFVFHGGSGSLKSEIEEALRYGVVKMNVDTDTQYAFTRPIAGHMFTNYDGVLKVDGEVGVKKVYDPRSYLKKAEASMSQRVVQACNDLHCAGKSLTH
Anthrax LF inh2 – inhibitors of Bacillus anthracis lethal factor protease; P15917; multiplex microsphere protease cleavage assay, LF; inhibition, % at 10 µM; hit rate 0.12% among 360,000; in the data active = inhibition above about 30%; inconclusive = no clear call, values can overlap the other calls; note: plate controls were buffer without enzyme for full effect and enzyme alone for no effect
Autofluor counter – compound fluorescence in toxin protease inhibitor counterscreen. compound autofluorescence counterscreen, microsphere flow cytometry; stronger effect = higher value. fluorescence intensity (concentration not given with the values). hit rate 3.1% among 360,000. AID 624483; in the data active = fluorescence intensity above about 16000; inconclusive = no clear call, values can overlap the other calls
BoNT-A LC inh2 – BoNT A light chain protease inhibition; multiplex microsphere protease substrate cleavage, flow cytometry; inhibition, % at 10 µM; hit rate 0.17% among 360,000; AID 588499; in the data active = inhibition above about 30%; inconclusive = no clear call, values can overlap the other calls; note: plate controls were buffer without enzyme for full effect and enzyme alone for no effect
GDH-TPI counter-1 – counter-screen for M. tuberculosis FBA inhibitors: GDH-TPI coupled enzymes; GDH-TPI coupled enzyme counterscreen, NADH absorbance; inhibition, % at 4.8 µM; hit rate 1.2% among 360,000; in the data active = inhibition above about 30%;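 note: 0% = DMSO wells and 100% = wells lacking the enzyme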
BoNT-F LC inh – BoNT F light chain protease inhibition; Multiplex microsphere protease cleavage assay, flow cytometry; inhibition, % at 10 µM; hit rate 0.22% among 360,000; in the data active = inhibition above about 35%, passing the limit was not always enough; inconclusive = no clear call, values can overlap the other calls; note: plate controls were buffer without enzyme for full effect and enzyme alone for no effect
Mtb FBA inh conf – confirmation of M. tuberculosis fructose-bisphosphate aldolase inhibitors; hit rate 78% among 5,600; purified M. tuberculosis FBA, fluorescence read-out; shares compounds with Mtb FBA inh; inhibition, % at 1 µM; AID 651616;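 note: 0% = vehicle wells and 100% = reference inhibitor wells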
GDH-TPI counter-2 – inhibits GDH-TPI coupling enzymes, flagging Mtb FBA hits; hit rate 81% among 5,600; shares compounds with Mtb FBA inh; AID 652141; inhibition, % at 1 µM; GDH-TPI coupled enzyme counterscreen, fluorescence; in the data active = inhibition above about 10%
Numbers without * were called inactive; ? = inconclusive; · = no result given; + = active, no number. Cut-off read from the data, not from the text of the source, unless noted: active = inhibition above about 27%; inactive = the rest.

SMILES	Mtb FBA inh	Anthrax LF inh2	Autofluor counter	BoNT-A LC inh2	GDH-TPI counter-1	BoNT-F LC inh	Mtb FBA inh conf	GDH-TPI counter-2
CC1=C(C(=O)OCCBr)C(c2cccc3ccccc23)NC(=O)N1 (centres undefined)	-0.4	2.3	3678	3.2	17.9	8.3	·	·
CC1CC(C)CN(C(=O)COC(=O)CCCN2C(=O)c3cccc4cccc(c34)C2=O)C1 (centres undefined)	21.1	1.0	5031	2.1	-2.4	8.9	·	·
COc1ccc(C2(OC)Oc3cc(OC)ccc3C(=O)C2(O)OC)cc1 (centres undefined)	2.9	4.8	2863	1.5	8.7	-1.6	·	·
COc1ccc(NC(=O)C2(C)Cc3c(-c4ccc(N(C)C)cc4)ccnc3O2)cn1 (centres undefined)	40.3*	-0.2	2808	-0.2	27.4	-12.8	128.7*	102.6*
Cc1cc(OCC(=O)NCCCN2CCOCC2)c2c(C)c(C)c(=O)oc2c1	86.1*	-2.3	4670	-1.2	10.3	-3.9	129.3*	144.2*
CCC(NC(=O)c1ccccc1O)c1ccccc1 (centres undefined)	43.1*	-6.2	10856	0.3	-1.4	-0.7	168.0*	119.5*
O=C(CSc1nc2c([nH]c3ccccc32)c(=O)n1-c1ccccc1F)NCC1CCCO1 (centres undefined)	36.3*	-1.1	5952	-0.3	1.4	8.4	89.4*	52.6*
CC(C)Oc1ccc(CNC(=O)CCCN2C(=O)C(c3ccccc3)Oc3cccnc32)cc1 (centres undefined)	-3.5	-0.9	4957	0.3	-7.6	-0.7	·	·
Cc1nc(-c2ccccc2)sc1-c1ccn[nH]1	109.8*	0.6	3624	-0.6	12.5	-5.1	32.6*	23.9*
COc1ccc(S(=O)(=O)NNC(=O)C23CC4CC(CC(C4)C2)C3)cc1[N+](=O)[O-]	0.1	1.0	?	6.2	-0.7	2.1	·	·
NS(=O)(=O)c1ccc(CNC(=O)C23CC4CC(CC(C4)C2)C3)cc1	0.0	-2.6	3115	0.4	0.0	-2.8	·	·
CCN(C(=S)NC(=O)c1ccco1)c1cccc2ccccc12	29.2*	-6.3	8249	-1.2	4.9	-3.8	91.6*	72.6*
C[C@@H]1CN([C@H](C)CO)C(=O)CCCn2nncc2CO[C@H]1CN(C)Cc1ccc(Cl)c(Cl)c1	-2.8	-4.3	3316	0.3	-10.9	2.2	·	·
COc1ccccc1-c1cnc(C(O)c2ccc(SC)cc2)[nH]1 (centres undefined)	0.6	-6.2	3121	-1.3	4.9	-11.2	·	·
CC1(C(=O)NS(=O)(=O)C2CC2)CCCN(C(=O)c2c(F)cccc2F)C1 (centres undefined)	2.6	-8.0	3696	-0.5	3.6	4.3	·	·
C=CCOc1ccc(-c2n[nH]c(=S)o2)cc1	35.1*	-5.3	3919	-0.6	3.7	6.3	87.1*	76.2*
Cc1nn2c(=O)cc(CSCC(=O)Nc3ccccc3Cl)nc2s1	1.6	-0.3	5861	-1.0	11.2	-0.4	·	·
COc1ccccc1C(=O)NCc1ccco1	1.2	-8.9	4247	1.3	6.8	24.5	·	·
N=c1oc2ccc3ccccc3c2cc1C(N)=S	104.4*	-3.4	3709	0.6	4.8	-1.5	33.5*	16.8*
COCCNC(=O)/C(C#N)=C/c1c(N2CCN(c3ccc(OC)cc3)CC2)nc2c(C)cccn2c1=O	79.9*	0.4	3896	-3.6	1.9	?	72.9*	57.8*
C/C(=C\COc1ccc2ccc(=O)oc2c1)CC[C@@H](O)C(C)(C)O	83.1*	-4.1	3905	0.0	16.2	-3.0	-4.6	-4.8
CCCCCOC(=O)Cc1c(O)c2ccccc2[nH]c1=O	13.2	-2.7	4767	1.1	-13.6	5.7	·	·
CC(=O)c1ccc(-c2ccc(C(=O)NCC(c3ccc(F)cc3)N3CCOCC3)o2)cc1 (centres undefined)	54.7*	3.5	6124	1.7	20.8	7.8	57.4*	32.0*
Cc1cccc(NC(=O)CCc2ccc(S(=O)(=O)NC3CCCCC3)cc2)c1	4.1	-2.3	4079	-4.3	16.1	-79.1	·	·
Cc1cccc2c1-c1sc(C(=O)N3CCCCC3)cc1CO2	42.2*	-2.8	6771	-1.0	10.9	-6.2	10.9	19.1*
CC(OC(=O)c1cccnc1Cl)C(=O)Nc1ccc2c(c1)OCCO2 (centres undefined)	34.9*	-1.6	1946	-0.2	-1.2	-5.8	160.8*	129.5*
COc1ccc(C2Nc3ccccc3C(=O)N2Cc2ccccc2)cc1COc1ccccn1 (centres undefined)	78.5*	-1.7	10081	0.1	-7.8	3.9	63.8*	54.3*

Assay outcomes from PubChem.
